ALDH1A1 inh: blocks purified human ALDH1A1 activity; 220,000 tested, 7.3% active; AID 1030; Potency, µM (series often up to 75.3 µM), for inactives: at the top dose activity, negative = inhibition, actives largely listed as inhibitors; Purified ALDH1A1, NADH fluorescence, propionaldehyde substrate; P00352; active = well fitted inhibition curve with a large enough effect, not every such curve was filed as active; inconclusive = small, poorly fitted or top-dose-only effect, or another doubt; inactive = no such curve, though single readings can be large or run the other way;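 note: potency is the fitted concentration of half-maximal effect; plate controls were no enzyme wells and a reference inhibitor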
Target sequence (P00352 whole entry, looked up): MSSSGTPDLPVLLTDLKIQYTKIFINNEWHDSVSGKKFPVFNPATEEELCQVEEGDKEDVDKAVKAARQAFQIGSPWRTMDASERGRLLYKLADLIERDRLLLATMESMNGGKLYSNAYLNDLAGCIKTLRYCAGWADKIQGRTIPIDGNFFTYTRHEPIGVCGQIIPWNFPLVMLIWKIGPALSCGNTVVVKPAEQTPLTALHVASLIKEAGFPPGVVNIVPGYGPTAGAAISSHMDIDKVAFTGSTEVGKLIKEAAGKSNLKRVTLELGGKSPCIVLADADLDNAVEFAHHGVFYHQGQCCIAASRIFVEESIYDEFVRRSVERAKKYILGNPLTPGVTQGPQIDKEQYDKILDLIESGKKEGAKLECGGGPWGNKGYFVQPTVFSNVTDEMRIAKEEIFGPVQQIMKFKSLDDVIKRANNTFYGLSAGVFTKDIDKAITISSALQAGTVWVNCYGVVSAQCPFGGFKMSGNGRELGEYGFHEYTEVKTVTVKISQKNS
CBFb RUNX1 block: blocks binding between human CBF-beta and RUNX1. AlphaScreen CBFb-His/RUNX1-biotin binding, biochemical. Potency, µM (doses to about 59.8 µM), inactives show top-dose activity, negative = inhibition, hits mostly inhibitors. 230,000 tested, under 10 active. AID 1477; note: % of control where 0% means no effect
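Bead-based AlphaScreen assay; binding partners His-tagged CBF-beta and biotinylated RUNX1 at 30 nM each. Compound exposure 15 min after a 20-min protein preincubation; bead step 90 min; all steps at room temperature.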
HTT aggregate: mutant huntingtin aggregation inhibition | PC12 HttQ103-GFP aggregates, Acumen cytometry, 40 h | Potency, µM (doses to about 46.1 µM), without a hit: at the top dose activity change, negative = inhibition, usual class: inhibitors | 220,000 tested, 1.1% active; note: potency is the fitted concentration of half-maximal effect; % is set by controls: 0 for no effect and ±100 for the full control effect; nearly all actives have a fitted effect of over 60% in size
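Inducible Q103 Huntingtin exon 1–GFP PC12 line, 1500 cells/well in phenol red free DMEM with 5% equine and 5% calf serum. Tebufenozide 100 nM induced expression; compounds titrated; aggregates quantified by cytometry.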
HPGD block: inhibitors of human 15-hydroxyprostaglandin dehydrogenase (HPGD). P15428. purified HPGD, NADH fluorescence kinetic, PGE2 substrate. Potency, µM, inactives show top-dose activity change, negative = inhibition, hits mostly inhibitors. 150,000 tested, 4.3% active; active = well fitted inhibition curve with a large enough effect, not every such curve was filed as active; inconclusive = small, poorly fitted or top-dose-only effect, or another doubt; inactive = no such curve, though single readings can be large or run the other way; note: potency is the fitted concentration of half-maximal effect; % is set by controls: 0 for no effect and ±100 for the full control effect
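NADH formation kinetics: reaction with 30 uM PGE2 and 1 mM NAD+ (final), 20 nM enzyme, Tris-HCl pH 8 with Tween 20, after 15 min compound preincubation at room temperature. Fluorescence change, last versus first of five reads.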
PNC inhibitor: perinucleolar compartment assembly inhibition. PC3M PTB-GFP, PNC prevalence imaging, 16 h; stronger effect = lower value. activity change (PNC), negative = inhibition, % at 10 µM. 140,000 tested, 3.1% active. AID 2417;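 active = readout at or below -70, meaning at least 70% loss of cells showing the perinucleolar compartment, a nuclear body marking cancer cells; inconclusive = readout between -30 and a set limit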;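 note: plate controls were DMSO wells for no effect and camptothecin positive control wells for full effect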
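PC3M cells stably expressing PTB-GFP, 750–1000 cells/well, treated 16 h at 37 °C with compound (23 nl of library stock), in duplicate. After paraformaldehyde fixation and Hoechst stain, imaged at 20x; PNC prevalence scored by image analysis.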
HTT cytoprotect: protects HTT-Q103 PC12 cells, measured by ATP; PC12 HTT-Q103 induced, cytoprotection, ATP luminescence, 40 h; Potency, µM (highest dose often 56.4 µM), for inactives: cytoprotection (ATP increase), most hits filed as activators; 230,000 tested, 0.14% active; note: potency is the fitted concentration of half-maximal effect; % of control where 0% means no effect; nearly all actives have a fitted effect of over 45% in size
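Compounds added alongside 100 nM tebufenozide, which induces toxic Q103 huntingtin exon 1-GFP in stable PC12 cells; surviving cells quantified by luminescent ATP measurement. Medium: phenol red-free DMEM, 5% equine and 5% calf serum.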
* hit, by the source's call; ? = inconclusive; / = no result given; [ ] = remark or other dose. A selection: hits, their analogues and other compounds. The true share with any hit is near 11%. Unless noted, calls come from the whole dose curve; as a rule, active = well fitted curve in the direction sought with a large enough effect; inconclusive = small, poorly fitted or top-dose-only effect, or another doubt; inactive = no such curve, though single readings can be large; an effect the other way counts as inactive or inconclusive.

SMILES	ALDH1A1 inh	CBFb RUNX1 block	HTT aggregate	HPGD block	PNC inhibitor	HTT cytoprotect
CCOC(=O)C1=C(c2ccccc2)OC(N)=C(C#N)C1c1ccc(Cl)s1 (configuration not stated)	1.8µM*	7%	20%	-12%	-21	-26%
NC(=O)c1sc(-c2ccsc2)cc1NS(=O)(=O)c1ccc(C(F)(F)F)cc1	/	-14%	9%[9.22 µM]	/	/	-4%[10 µM]
C=CCN1C(=O)S/C(=C/c2ccc(Sc3nc4ccccc4[nH]3)o2)C1=O	10µM*	-12%	-32%	-16%	-13	-4%[10 µM]
Cc1cccc(C(=O)N[C@H](C(=O)Nc2ccc(S(=O)(=O)NC3=NCCCCC3)cc2)C(C)C)c1	20µM*	-11%	23%	/	/	-18%
CC(C)(O)C#Cc1ccc(C(=O)NC(CCCNC(N)=O)C(=O)O)s1 (configuration not stated)	5%	6%	4%	/	/	/
Nc1ncnc2c1nc(Br)n2[C@@H]1O[C@H]2COP(=O)(O)O[C@@H]2[C@@H]1O	0%	29%	/	/	/	7%
O=c1[nH]c(CSc2nnc(COc3ccccc3)n2-c2ccccc2)nc2ccccc12	18µM*	0%	?	-10%	?	0%
O=C(Cc1coc2ccc3ccccc3c12)N1CCCC1	?	3%	1%	13µM*	3	-19%[0.074 µM]
CSc1ccccc1C(=O)NCCSC(C)(C)C	1%	-1%	-8%	25µM*	51	-19%[0.074 µM]
O=C(Nc1nncs1)c1ccc(S(=O)(=O)c2ccccc2)cc1	2%	10%	2%	-12%	-117*	-8%[10 µM]
COc1ccc(OCCC(=O)OCC(=O)NCCC2=CCCCC2)cc1	13µM*	?	4%	/	/	-32%
N#C/C(=C\c1ccccc1[N+](=O)[O-])C(=O)NC1CCCCC1	7.1µM*	-4%	-4%	/	/	-13%
O=C(NCCCCNC(=O)c1ccc(Cl)s1)c1ccc(Cl)s1	4%	3%	14%	-7%	-14	-4%[10 µM]
CCSc1nnc(NC(=O)c2ccco2)s1	7%	4%	-3%	-4%	?	2%[1.9 µM]
Cc1ccc(C)c(NC(=O)CSc2nnc(CCCCCNC(=O)OC(C)(C)C)o2)c1	9.5µM*	11%	2%	18µM*	3	-4%[10 µM]
CC(Nc1cc(N2CCN(C(=O)C(C)(C)C)CC2)ccc1[N+](=O)[O-])c1ccccc1 (configuration not stated)	?	?	?	-28%	-8	-67%
c1ccc(N2CCN(c3nc4cc5c(cc4s3)OCO5)CC2)cc1	20µM*	6%	0%	?	18	-11%[10 µM]
COC(=O)C1(CC(C)C)C=C2C(=C(C)C(=O)C2C)CN1 (configuration not stated)	?	5%	/	-17%	/	-3%
N#CC1=C(N)N2C(=C(C#N)C13CCCCC3)SC1CCCCC12O (configuration not stated)	0.71µM*	2%	-30%	-13%	?	4%[10 µM]
O=C1NC2(CCCCC2)Oc2ccccc21	16µM*	-1%	6%	-12%	28	11%[10 µM]
COC(=O)Cc1ccc(NC(=S)N2CCN(c3ccc(F)cc3)CC2)cc1	-10%	-3%	9%	-3%	-96*	-5%[10 µM]
c1ccc(OCCSc2nnnn2-c2ccccc2)cc1	22µM*	?	-10%	-17%	9	-21%[10 µM]
COc1cc(C(=O)NNC2=NC(C)(C)Cc3cc(C)c(C)cc32)cc(OC)c1OC	9%	1%	6%	-9%	?	26%[10 µM]
Cc1ccc(NC(=O)C(C)Sc2nc(=O)cc(N)n2-c2ccccc2)cc1 (configuration not stated)	11µM*	-4%	20%	-16%	-21	-20%
N#CCCn1cc(/C=C2\NC(=S)N(c3ccccc3)C2=O)c(-c2ccc(F)cc2)n1	25µM*	2%	-5%[9.22 µM]	/	/	-63%[1.9 µM]
SMILES	ALDH1A1 inh	CBFb RUNX1 block	HTT aggregate	HPGD block	PNC inhibitor	HTT cytoprotect
CC(C)[C@H](NC(=O)Nc1cccc(Br)c1)C(=O)O	8%	3%	-14%	3%	-91*	-3%[0.074 µM]
O=C(CCc1nnc(CCCCc2ccccc2)o1)NCCN1CCOC1=O	0.11µM*	-2%	4%[9.22 µM]	/	/	-6%[10 µM]
Cc1ccc(C2CC(=O)C=C(Nc3ccc(Cl)cc3)C2)cc1 (configuration not stated)	-3%	3%	-15%	-19%	29	0%[10 µM]
CCCCCCCCCCCCCCC[C@H](O)[C@@H](N)CO	7%	19%	/	-5%	/	10%
CCCCC1=CC2=CC(=O)C(C)(OC(=O)CC)C(=O)C2=CN1Cc1ccco1 (configuration not stated)	-2%[13.5 µM]	5%[13.1 µM]	10%[9.22 µM]	1%	/	-25%[10 µM]
Cc1cnc(CNc2ncnc3ccc(-c4ccccc4C#N)cc23)cn1	-9%	/	/	-17%	/	2%
CC1CCCCN1C(=O)/C=C/c1ccccc1[N+](=O)[O-] (configuration not stated)	-1%	-3%	-2%[9.22 µM]	/	/	-18%[10 µM]
Cc1ccc(-c2c(C3C4C=CCCC4(C)C(=O)N3Cc3ccccc3)ccc3ccccc23)cc1 (configuration not stated)	/	-6%	/	/	/	/
COCCNc1nc(C)nc2c1nc(-c1ccccc1)n2CCN(C)C	?	10%	/	?	/	13%
Cc1cc(C(F)F)n2nc(C(=O)Nc3sc4c(c3C#N)CCC(C)C4)nc2n1 (configuration not stated)	?	-1%	6%	-18%	58	-3%
COc1ccccc1OCC(=O)Nc1ccc(N2CCCCC2)cc1	-13%	-13%	-10%	/	/	-6%[10 µM]
S=c1nc[nH]c2c1ncn2C1CCCO1 (configuration not stated)	13µM*	-2%	-14%[9.22 µM]	/	/	-29%[10 µM]
O=c1nc(N/N=C/C=C/c2ccccc2)cn[nH]1	/	12%	-17%[9.22 µM]	/	/	26%[10 µM]
CCn1nc(CC(=O)Nc2nnc(CC(=O)N3CCCCC3)s2)c2ccccc2c1=O	-7%	1%	15%[9.22 µM]	22µM*	-28	9%
Clc1ccccc1-c1nnc2sc(-c3ccncc3)nn12	-5%	-6%	?	-17%	-9	-10%
Cc1ccc(C(C)n2cc(C(=O)NCc3ccccn3)nn2)cc1 (configuration not stated)	14%	3%	-9%	/	/	-14%
COc1ccc(CCNC(=O)Cc2c(Cl)cccc2Cl)cc1	-1%	1%	12%	/	/	-23%
COc1ccc2[nH]cc(CCNc3ncncc3-c3ccccc3Cl)c2c1	-6%	/	/	/	/	-64%
